Test results reported in the supplement of paper PMC8728848.
The full list was thinned out, with the strongest signals kept by preference.

What was measured:
Test in all cases: glycan array binding signal (z-score within array); higher = stronger binding
Conditions in all cases: glycan notation: IUPAC condensed, linker removed
GalNAc(a1-3)GalNAc = target: GalNAc(a1-3)GalNAc
In short: (§1)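 Glycan array data were curated from 3228 arrays in the Consortium for Functional Glycomics database and kept only where the protein sequence was available. Glycan names were converted to IUPAC-condensed notation, and columns mapping to the same glycan were averaged. The binding signal is a within-array Z-score, averaged across arrays of the same protein sequence at different concentrations or buffers and across linkers. Negative Z-scores can be read as non-binding.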

[1] = target: GalNAc(b1-4)GlcNAc(b1-2)Man(a1-3)[GalNAc(b1-4)GlcNAc(b1-2)Man(a1-6)]Man(b1-4)GlcNAc(b1-4)GlcNAc
In short: as §1

[2] = target: GalNAc(b1-4)GlcNAc(b1-3)GalNAc(b1-4)GlcNAc
In short: as §1

Glc(a1-6)Glc(a1-6)Glc = target: Glc(a1-6)Glc(a1-6)Glc
In short: as §1

GlcA(b1-3)Gal = target: GlcA(b1-3)Gal
In short: as §1

[3] = target: GlcNAc(b1-2)Man(a1-3)[GlcNAc(b1-4)][GlcNAc(b1-2)Man(a1-6)]Man(b1-4)GlcNAc(b1-4)[Fuc(a1-6)]GlcNAc
In short: as §1

[4] = target: GlcNAc(b1-3)Gal(b1-4)GlcNAc(b1-2)[GlcNAc(b1-3)Gal(b1-4)GlcNAc(b1-6)]Man(a1-6)[GlcNAc(b1-3)Gal(b1-4)GlcNAc(b1-2)Man(a1-3)]Man(b1-4)GlcNAc(b1-4)GlcNAc
In short: as §1

[5] = target: GlcNAc(b1-3)Gal(b1-4)GlcNAc(b1-3)Gal(b1-4)GlcNAc(b1-2)Man(a1-3)[GlcNAc(b1-3)Gal(b1-4)GlcNAc(b1-3)Gal(b1-4)GlcNAc(b1-2)Man(a1-6)]Man(b1-4)GlcNAc(b1-4)[Fuc(a1-6)]GlcNAc
In short: as §1

[6] = target: GlcNAc(b1-3)Gal(b1-4)GlcNAc(b1-3)Gal(b1-4)GlcNAc(b1-2)[GlcNAc(b1-3)Gal(b1-4)GlcNAc(b1-3)Gal(b1-4)GlcNAc(b1-6)]Man(a1-6)[GlcNAc(b1-3)Gal(b1-4)GlcNAc(b1-3)Gal(b1-4)GlcNAc(b1-2)Man(a1-3)]Man(b1-4)GlcNAc(b1-4)[Fuc(a1-6)]GlcNAc
In short: as §1

[7] = target: GlcNAc(b1-3)Gal(b1-4)GlcNAc(b1-3)GalNAc
In short: as §1

[8] = target: Kdn(a2-3)Gal(b1-4)[Fuc(a1-3)]GlcNAc
In short: as §1

[9] = target: Man(a1-2)Man(a1-2)Man(a1-3)Man
In short: as §1

[10] = target: Neu5Ac(a2-3)Gal(b1-3)GalNAc
In short: as §1

[11] = target: Neu5Ac(a2-3)Gal(b1-3)GalNAc6S
In short: as §1

[12] = target: Neu5Ac(a2-3)Gal(b1-3)GlcNAc(b1-6)GalNAc
In short: as §1

[13] = target: Neu5Ac(a2-3)Gal(b1-3)[Fuc(a1-4)]GlcNAc(b1-3)Gal(b1-3)[Fuc(a1-4)]GlcNAc
In short: as §1

[14] = target: Neu5Ac(a2-3)Gal(b1-3)[Neu5Ac(a2-6)]GlcNAc(b1-3)[Fuc(a1-3)[Gal(b1-4)]GlcNAc(b1-6)]Gal(b1-4)Glc
In short: as §1

[15] = target: Neu5Ac(a2-3)Gal(b1-4)GlcNAc(b1-3)Gal(b1-4)GlcNAc(b1-3)[Neu5Ac(a2-3)Gal(b1-4)GlcNAc(b1-3)Gal(b1-4)GlcNAc(b1-6)]GalNAc
In short: as §1

[16] = target: Neu5Ac(a2-3)Gal(b1-4)GlcNAc(b1-6)[Gal(b1-3)]GalNAc
In short: as §1

[17] = target: Neu5Ac(a2-3)Gal(b1-4)[Fuc(a1-3)]GlcNAc(b1-3)Gal(b1-4)GlcNAc
In short: as §1

[18] = target: Neu5Ac(a2-6)Gal(b1-4)GlcNAc(b1-2)Man(a1-3)[Neu5Ac(a2-6)Gal(b1-4)GlcNAc(b1-2)Man(a1-6)]Man(b1-4)GlcNAc(b1-4)[Fuc(a1-6)]GlcNAc
In short: as §1

[19] = target: Neu5Ac(a2-6)Gal(b1-4)GlcNAc(b1-3)Gal(b1-4)GlcNAc(b1-3)Gal(b1-4)GlcNAc
In short: as §1

[20] = target: Neu5Ac(a2-6)Gal(b1-4)GlcNAc(b1-3)Gal(b1-4)GlcNAc(b1-3)Gal(b1-4)GlcNAc(b1-2)Man(a1-3)[Neu5Ac(a2-6)Gal(b1-4)GlcNAc(b1-3)Gal(b1-4)GlcNAc(b1-3)Gal(b1-4)GlcNAc(b1-2)Man(a1-6)]GalNAc
In short: as §1

[21] = target: Neu5Ac(a2-6)Gal(b1-4)GlcNAc(b1-3)GalNAc
In short: as §1

[22] = target: Neu5Ac(a2-8)Neu5Ac(a2-3)[GalNAc(b1-4)]Gal(b1-4)Glc
In short: as §1

[23] = target: Neu5Ac(a2-8)Neu5Ac(a2-8)Neu5Ac(a2-3)Gal(b1-4)Glc
In short: as §1

[24] = target: Neu5Ac(a2-8)Neu5Gc(a2-3)Gal(b1-4)GlcNAc
In short: as §1

[25] = target: Neu5Gc(a2-3)Gal(b1-3)[Fuc(a1-4)]GlcNAc
In short: as §1

B1: PX14343F-bfa-562-20-562 (Bacteroides fragilis) (protein)
chain: CDDFLDSFPQDTVTNENFWKSKEDADKVLVDIYASLLPKDAIFFDEAMSDNAYLVWDWWGGAQQVANGSYTTSGEIPTNRWNGSYEVIRKCWFLLEGIEKIEDISEQDKNKIIGETYFMLAYNYYVLTSYFGDVPLVTKTLAIPESKQLVRTPKAEVVDYAINKLKEAAVMLEGLSQEKGRVTADACRFLIARMYLYNGDYSNVLETVKLLEGKYQLYREGDTPYEDLFSGVAENSCEVILSVVCDKRVGEIYTSHGGNGIMLLKGITGEDPYRGVTPSGSLVDAYPMADGRLIHEAGSSYDPKKPYEGRDPRFYQSIVYPTGQIKYLDVETGTVKERLYDPEDPTTVPEHQYNYSQPSATGYMWNKYIDYSVYAMNSVWDCTNDIIVFRYADVLLMKAEALLQTKGESAKEEVCNLIDQLRDRCSCGRVHRENYNSKDELMELLKNERRIELANEGLRYMDLIRWKDAEKNTIVTGVGLTGQMYGAYMRKDGVGKDDKTVDVDNTPRRYIETRYFNASKGYLFPIPQKERDLNPNLTQNPNW
**Q.** How did the “glycan array binding signal (z-score)” value (GalNAc(a1-3)GalNAc) turn out when B1 was run?
**A.** The value was 0.306.

**Q.** And the “glycan array binding signal (z-score)” value [1]?
**A.** Its value is 2.1.

**Q.** What about the “glycan array binding signal (z-score)” value [2] of the same binder?
**A.** Its value is 0.152.

**Q.** And the “glycan array binding signal (z-score)” value (Glc(a1-6)Glc(a1-6)Glc)?
**A.** Its value is -0.43.

**Q.** What about the “glycan array binding signal (z-score)” value (GlcA(b1-3)Gal) of the same binder?
**A.** The value was -0.822.

**Q.** What about the “glycan array binding signal (z-score)” value [3] of the same binder?
**A.** Its value is -0.489.

**Q.** And the “glycan array binding signal (z-score)” value [4]?
**A.** Its value is 1.87.

**Q.** And the “glycan array binding signal (z-score)” value [5]?
**A.** The value was 1.72.

**Q.** And the “glycan array binding signal (z-score)” value [6]?
**A.** Its value is 0.546.

**Q.** And the “glycan array binding signal (z-score)” value [7]?
**A.** Its value is 0.486.

**Q.** And the “glycan array binding signal (z-score)” value [8]?
**A.** Its value is -0.468.

**Q.** And the “glycan array binding signal (z-score)” value [9]?
**A.** The value was -0.59.

**Q.** What about the “glycan array binding signal (z-score)” value [10] of the same binder?
**A.** Its value is -0.546.

**Q.** What about the “glycan array binding signal (z-score)” value [11] of the same binder?
**A.** Its value is -0.506.

**Q.** And the “glycan array binding signal (z-score)” value [12]?
**A.** The value was 1.15.

**Q.** What about the “glycan array binding signal (z-score)” value [13] of the same binder?
**A.** Its value is -0.121.

**Q.** What about the “glycan array binding signal (z-score)” value [14] of the same binder?
**A.** Its value is -0.957.

**Q.** And the “glycan array binding signal (z-score)” value [15]?
**A.** Its value is 1.61.

**Q.** And the “glycan array binding signal (z-score)” value [16]?
**A.** Its value is -0.723.

**Q.** And the “glycan array binding signal (z-score)” value [17]?
**A.** Its value is 0.262.

**Q.** And the “glycan array binding signal (z-score)” value [18]?
**A.** The value was 1.09.

**Q.** What about the “glycan array binding signal (z-score)” value [19] of the same binder?
**A.** Its value is -0.047.

**Q.** And the “glycan array binding signal (z-score)” value [20]?
**A.** The value was 2.16.

**Q.** What about the “glycan array binding signal (z-score)” value [21] of the same binder?
**A.** The value was -0.734.

**Q.** What about the “glycan array binding signal (z-score)” value [22] of the same binder?
**A.** The value was 1.74.

**Q.** And the “glycan array binding signal (z-score)” value [23]?
**A.** The value was 0.121.

**Q.** What about the “glycan array binding signal (z-score)” value [24] of the same binder?
**A.** Its value is 19.1.

**Q.** And the “glycan array binding signal (z-score)” value [25]?
**A.** Its value is -0.055.
